Shown are actives, neighbours in structure and some others; about 3.3% of the full set was active somewhere.
Mcl-1 Bim block – disrupts Bim peptide binding to human Mcl-1; Bead-based flow cytometry, Bim peptide-Mcl-1 binding; inhibition, % at 10 µM; 0.1% of 190,000 active; AID 1009; Q07820; in the data active = inhibition above about 40%;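 note: 0% = no compound tracer wells and 100% = peptide blocker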
14-3-3 Bad PPI – disrupts binding of bovine 14-3-3 zeta to phospho-Bad peptide. P63103. 0.71% of 220,000 active. inhibition, % at 21.7 µM. TR-FRET 14-3-3zeta/Dy647-pBad peptide displacement, 1 h;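 active = inhibition above about 70%, limit read from the data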;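 note: 0% = full 14-3-3 plus peptide FRET controls and 100% = background without 14-3-3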
eIF4E-4G inh – inhibitors of eIF4E and eIF4G interaction in translation initiation; P63073+Q04637; TR-FRET eIF4E-eIF4GI(517-606) binding, 2 h; inhibition, % at 21.7 µM; 0.37% of 220,000 active; AID 782;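 note: 0% = full FRET control wells and 100% = background wells lacking eIF4GI fragment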
NCF1 inh – inhibitors of human p47phox binding; P14598; p47phox/p22phox peptide binding, fluorescence polarization, 2 h; inhibition, % at 24.7 µM; 0.53% of 220,000 active;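 note: 0% = p47phox with labelled peptide and 100% = labelled peptide alone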
Target sequence (P14598 whole entry, looked up): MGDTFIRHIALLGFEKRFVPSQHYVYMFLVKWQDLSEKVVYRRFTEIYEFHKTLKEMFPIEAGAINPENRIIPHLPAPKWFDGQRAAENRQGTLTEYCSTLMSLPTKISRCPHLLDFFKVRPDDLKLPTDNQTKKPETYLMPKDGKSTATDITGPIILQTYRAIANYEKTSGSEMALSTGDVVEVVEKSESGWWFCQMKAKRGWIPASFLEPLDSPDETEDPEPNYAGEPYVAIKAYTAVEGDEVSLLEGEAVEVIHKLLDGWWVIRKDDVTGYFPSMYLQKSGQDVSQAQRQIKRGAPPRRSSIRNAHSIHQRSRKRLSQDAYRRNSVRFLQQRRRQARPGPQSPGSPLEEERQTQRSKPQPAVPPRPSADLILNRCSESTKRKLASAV
Mcl1-Noxa inh – Mcl-1/Noxa interaction inhibition. inhibition, % at 21.7 µM. TR-FRET Mcl-1/Noxa peptide binding, 2 h. Q07820. 1.5% of 220,000 active. AID 1022;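 active = compounds that cut the protein-peptide binding signal by more than 50% relative to plate controls in a single-dose test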;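 note: His-tagged Mcl-1 with rhodamine Noxa BH3 peptide and terbium anti-His antibody; 0% = Mcl-1 plus Noxa peptide wells and 100% = peptide-only wells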
Mcl1 Bid PPI – Mcl-1/Bid interaction inhibition. Q07820. 0.97% of 220,000 active. AID 1021. TR-FRET Mcl-1/Bid-Dy647 peptide binding, 1536-well. inhibition, % at 21.7 µM;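 active = compounds that cut the binding signal by more than half at the single screening dose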;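 note: His-tagged Mcl-1 with europium anti-His antibody binding Bid BH3 peptide; 0% = Mcl-1 plus peptide wells and 100% = peptide-only wells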
Active calls of the source: *; nt = no result given; [ ] = remark or other dose.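 Rule for the calls, unless noted: active = inhibition above about 30% (limit read from the data); inactive = the rest.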

SMILES	Mcl-1 Bim block	14-3-3 Bad PPI	eIF4E-4G inh	NCF1 inh	Mcl1-Noxa inh	Mcl1 Bid PPI
CCN(CC)C(=O)CC(c1cc(OC)c(OC)c(OC)c1)c1c(OC)cc(OC)c2c(-c3ccccc3)cc(=O)oc12 (centres undefined)	nt	61.5	34.5*	-6.4	96.1*	-92.8
O=C(Cc1ccccc1)Nc1ccc(N2CCOCC2)cc1	1.0	-13.3	3.3	3.5	-5.8	-51.8
O=C(c1cnc(Cl)c(Cl)c1)N1CCC(Cc2ccccc2)CC1	1.0	0.5	6.4	-3.2	51.1*	3.9
CN1CCN(CCC(=O)N2c3ccccc3Sc3ccc(C(F)(F)F)cc32)CC1	5.0	80.2*	-2.6	-9.9	18.9	14.9
COc1ccc2c(c1)c(=O)oc1cc(OCC(=O)N3CCC(C)CC3)ccc12	0.0	7.2	8.8	-5.2	36.0	2.5
Cc1cc(NC(=O)CSc2ccc(F)cc2)no1	-2.0	6.2	-0.9	-5.3	15.0	-26.7
Cc1cc(NC(=O)c2cc(C3CC3)on2)no1	0.0	-3.2	0.5	-5.0	-3.2	-4.7
O=C(Nc1nc2ccccc2[nH]1)c1ccc(Cl)c([N+](=O)[O-])c1	0.0	35.2	5.8	-17.1	81.9*	8.9
COC(=O)c1ccc(S(=O)(=O)NCc2ccccn2)n1C	nt	-5.7	-5.0	-12.1	-2.9	-8.2
COc1cc(CC(=O)NCCc2ccc(S(N)(=O)=O)cc2)cc(OC)c1OC	1.0	-0.1	81.3*	-1.5	8.7	-13.4
COc1cc(/C=C2\SC(N)=NC2=O)ccc1OCC(=O)Nc1ccc(C)cc1	-1.0	97.2*[fluorescence artefact?]	20.7	11.3	5.0	61.3*
COc1ccc(C(=O)n2nnc3ccccc32)cc1OC	-9.0	6.8	-9.0	-25.0	16.9	2.5
COc1ccccc1N1C(=O)C2CC(C)=C(C)CC2C1=O (centres undefined)	1.0	-7.2	2.4	-7.1	13.9	1.5
Cc1cccc2c(C(=O)Nc3ccc(Br)cc3)cc(-c3ccccn3)nc12	-1.0	-8.6	-4.3	-20.6	-0.2	-30.4
CCOC(=O)c1sc(/N=C/c2ccc(O)cc2O)cc1C	-1.0	-10.5	10.2	-16.4	56.6*	-48.5
Nc1nnc(CC(=O)N/N=C/c2cc([N+](=O)[O-])cc(Br)c2O)s1	1.0	7.9	-2.0	2.9	55.9*	-56.1
CC(=O)Nc1sc(C)c(C)c1C(=O)OC(C)C	-3.0	2.1	0.2	-6.5	-13.2	-54.3
O=C(Nc1ccccc1-c1ccccc1)c1cccc([N+](=O)[O-])c1	-2.0	-10.8	4.4	-7.0	7.2	-5.6
CCOC(=O)c1c2n(c3ccc(OC(C)=O)cc13)CCC2	0.0	4.8	3.1	38.3*	6.9	-11.3
CC(C)(C)N=C1C([N+](=O)[O-])=CC=C2C1=NC1(CCCCC1)N2O	-3.0	-10.2	6.2	-4.3	3.9	-7.7
CCC(C)(C)n1nnnc1CN1CCc2ccccc21	0.0	-24.7	-3.3	-24.0	11.3	-33.2
O=c1oc2cc(O)ccc2c2oc3cc(O)ccc3c12	2.0	27.3	-0.1	-92.8	54.6*	37.3
CC(=O)c1cccc(N(C(=O)Cn2nnc3ccccc32)C(C(=O)NCC2CCCO2)c2ccc(N3CCOCC3)cc2)c1 (centres undefined)	-6.0	-8.4	-5.8	-0.4	-1.8	-13.9
CC(C)(C)/C(O)=C(/C#N)c1nc2ccccc2[nH]1	2.0	-11.5	-1.7	-12.2	12.2	-11.9
O=C(Nc1cc(C(F)(F)F)ccc1N1CCOCC1)c1ccc2ccccc2n1	-6.0	8.3	2.0	-4.0	67.7*	-21.4
Cc1ccc(C)c(S(=O)(=O)Nc2cc(SCC(=O)O)c(O)c3ccccc23)c1	4.0	83.9*[fluorescence artefact?]	34.0*[fluorescence artefact?]	6.9	79.0*	-15.9
CCC(C)[C@H](NC(=O)NCCC1=CCCCC1)C(=O)O (some centres undefined)	nt	2.4	0.2	-5.5	2.6	-41.5
CCOC(=O)c1ccc(NC(=O)Nc2ccc(Cl)cn2)cc1	0.0	-1.6	10.2	36.1*	12.6	-6.0
Cc1oc(-c2ccccc2)cc1C(=O)Nc1cccc(/C=C\C(=O)O)c1	0.0	-5.6	2.0	-2.0	18.5	-19.2
COc1ccc(C(c2nnnn2C(C)(C)C)N2CCN(c3nc4ccccc4s3)CC2)cc1OC (centres undefined)	-6.0	7.4	-1.3	-14.3	6.5	-0.5

High-throughput results (PubChem BioAssay)
